High-throughput results (PubChem BioAssay)
Spn PMK inh – blocks S. pneumoniae phosphomevalonate kinase | purified PMK, PK/LDH-coupled NADH absorbance 340 nm | inhibition, % at 10 µM | 0.49% of 65,000 active;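 active means top-ranked compounds by inhibition in the single 10 µM screen, taking a fixed number of the strongest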
NADH enzymes – inhibition of NAD/NADH coupling enzymes, library profiling. coupled PK/LDH NADH assays, four targets. IC50, µM (titrated, usually from 10 µM). 0.02% of 65,000 active. AID 774;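 active means single-dose screening hits from any of four coupled enzyme assays that gave an IC50 when retested across doses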;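 further: the DPM-DC format reads NADH fluorescence rather than 340 nm absorbance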
Spn MK inh – blocks S. pneumoniae mevalonate kinase | purified MK, PK/LDH-coupled NADH absorbance 340 nm | 0.48% of 65,000 active | inhibition, % at 10 µM;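 active means ranked among the strongest by inhibition in the single 10 µM screen, a fixed top-ranked set picked for dose follow-up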
Abs 340nm – compounds absorbing at 340 nm; fold change at 10 µM; AID 708; compound absorbance at 340 nm, fold over control; 65,000 tested, under 10 active;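 active means at 10 µM dose, initial 340 nm absorbance at least 2 fold that of control wells; inactive means change under 2 fold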;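 further: initial absorbance extrapolated from kinetic A340 decline of NADH oxidation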
Autofluor 339 – intrinsic fluorescence of library compounds, ex339/em460 – biochemical, MLSMR library, data from DPM-DC assay, artefact control, profiling panel | fluorescence fold increase at 10 µM | compound autofluorescence, ex339/em460 nm, NADH buffer; active compounds read high; 1 = no-compound wells, NADH background | AID 709 | 5.5% of 65,000 active;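 active means at 10 µM, mean starting fluorescence two-fold or more over control wells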;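 further: signal is the first read of a kinetic run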
DPM-DC inhibit – blocks S. pneumoniae diphosphomevalonate decarboxylase; calls only at 10 µM; 0.49% of 65,000 active; purified DPM-DC, PK/LDH coupled NADH fluorescence; AID 556;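 active means the 320 compounds with the highest percent inhibition in the single-dose primary screen, excluding strongly autofluorescent ones, cut at about 32% in these data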;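 further: kinetic rate of NADH fluorescence loss reporting ADP formed by the decarboxylase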
A number is an active result; – = inactive; · = no result shown; + = active, no number. Only some compounds are listed: those with a hit (about 6.3% of all), similar ones and a draw of the others.

SMILES	Spn PMK inh	NADH enzymes	Spn MK inh	Abs 340nm	Autofluor 339	DPM-DC inhibit
O=C(NCc1ccc2c(c1)OCO2)c1cc2n(n1)C(C(F)(F)F)CC(c1ccc3c(c1)OCO3)N2 (stereo not given)	25.0	–	–	–	–	–
CN1CCN(C(=O)c2ccccc2NC(=O)c2cccs2)CC1	–	–	–	–	–	–
COC(=O)c1c(C(=O)OC)c2cc(C)ccn2c1Cl	–	–	–	–	3.4	·
CCN(CC)CCCN1C(=O)C(O)=C(C(=O)c2ccc(C)o2)C1c1ccco1 (stereo not given)	–	–	–	–	–	–
CCOC(=O)c1ccc(N2C(=O)c3n[nH]c(C)c3C2c2ccc(O)cc2)cc1 (stereo not given)	–	–	–	–	–	–
COC(=O)c1ccc(OCC(=O)Nc2nn(-c3ccccc3)nc2C(N)=O)cc1	–	–	–	–	2.2	–
COC(=O)Nc1c(-c2ccccc2)nc2ccccn12	–	–	–	–	2.1	·
CCn1c(=O)c2cc(C(=O)N3CCCC3)sc2c2ccccc21	–	–	–	–	2.1	·
COC(=O)c1ccccc1N(Cc1ccccc1)S(C)(=O)=O	–	–	–	–	–	–
Cc1cc(=O)oc2c(CN(C)Cc3ccccc3)c(O)ccc12	–	–	–	–	3.6	·
O=c1cc[nH]c2c(C(F)(F)F)cccc12	–	–	–	–	–	–
O=C1CCNc2cc3ccccc3cc21	–	–	–	–	2.02	·
O=C(Nc1ccc(S(=O)(=O)N2CCOCC2)cc1)c1ccc(Cl)s1	–	–	–	–	–	–
Cc1cc(C)c2nc(-c3ccccn3)cc(C(=O)NCc3ccco3)c2c1	–	–	–	–	3.64	·
CCn1ncc(Br)c1C(=O)Nc1sc2c(c1C(=O)OC)CCC2	–	–	–	–	2.5	–
COc1ccc2cc3cc(C(=O)Nc4ccccc4N4CCN(C)CC4)oc3nc2c1	–	–	–	–	–	–
COc1cccc2[nH]c3c(N4CCC(C(N)=O)CC4)ncnc3c12	–	–	–	–	3.69	·
Cn1c(-c2nonc2NC(=O)c2ccc(C(C)(C)C)cc2)nc2ccccc21	–	–	–	–	2.65	–
CCn1c(-c2ccc(N(C)C)cc2)nc2ccccc21	–	–	–	–	3.87	·
Clc1c(CSc2nc3ccccc3o2)nc2ccccn12	–	–	–	–	–	–
COc1ccc(-c2cc(C(F)(F)F)n3nc(C(=O)NCc4ccco4)cc3n2)cc1	–	–	–	–	2.2	·
O=C(NCC1CCCO1)c1cccc(N2C(=O)C3C4C=CC(C4)C3C2=O)c1 (stereo not given)	–	–	–	–	–	–
COc1ccc(C2(O)CC3CCC(C2)N3c2nc(C)cc(C)c2C#N)cc1 (stereo not given)	–	–	–	–	2.8	–
Cc1cc(NC(=O)c2cc(-c3ccccn3)nc3ccccc23)no1	–	–	–	–	–	–
CC(=O)n1cc(Nc2ccccc2C(=O)O)c2ccccc21	–	–	–	–	2.23	·
SMILES	Spn PMK inh	NADH enzymes	Spn MK inh	Abs 340nm	Autofluor 339	DPM-DC inhibit
CSc1ccccc1NC(=O)c1c(C)noc1C	–	–	–	–	–	–
CN1CCN(C(=O)c2cnn3c(C(F)(F)F)cc(-c4ccc5c(c4)OCO5)nc23)CC1	–	–	–	–	–	–
O=C(c1ccco1)N1CCN(C(=O)C2CCN(S(=O)(=O)c3cccs3)CC2)CC1	–	–	–	–	–	–
CN(C)/C=C1\C(=O)c2ccc(N(C)C)nc2CC1c1ccccc1 (stereo not given)	–	–	–	–	2	–
Fc1ccc(-c2nc3nc4ccccc4nc3n2Cc2ccco2)cc1	–	–	–	–	–	–
CCOc1ccc(N2CC(C(=O)OC)CC2=O)cc1 (stereo not given)	–	–	–	–	–	+
O=C(CSc1cccc2cccnc12)NCc1ccco1	–	–	–	–	4.9	·
Clc1ccc2nc3ccccn3c2c1	–	–	–	–	2.2	·
Brc1ccc(-c2cn3cccnc3n2)cc1	–	–	–	–	3.4	·
COc1ccccc1-c1nnc(NC(=O)C(C)SC2=NCCS2)s1 (stereo not given)	–	–	–	–	–	–
Cn1nc(-c2ccc(Cl)cc2)c2cc(C(=O)NCCCN3CCOCC3)sc21	–	–	–	–	2.1	·
COc1ccc(OC)c(NC2c3ncccc3C(=O)N2Cc2ccco2)c1 (stereo not given)	–	–	–	–	–	–
N#Cc1nc(-c2ccccc2Cl)oc1N1CCOCC1	–	–	–	–	2	·
O=C(NCCN1CCN(c2ccccc2)CC1)C1(S(=O)(=O)c2ccc(Cl)cc2)CC1	–	–	–	–	–	–
COc1cc(NC(=O)c2ccco2)c(OC)cc1NC(=O)CCC(=O)Nc1cc(C)cc(C)c1	–	–	–	–	–	–
NC(=O)c1cc(-c2ccccc2)sc1NC(=O)Cc1ccc(S(=O)(=O)N2CCOCC2)s1	–	–	–	–	–	–
Cc1ccc(S(=O)(=O)NCCNC(=O)N2CCOCC2)cc1	–	–	–	–	–	–
COC(=O)c1ccc(COc2ccc(C3C4=C(CCCC4=O)Nc4onc(C)c43)cc2)cc1 (stereo not given)	–	–	–	–	2.38	–
O=C(CN1C(=O)c2ccccc2S1(=O)=O)N1CCOCC1	–	–	–	–	–	–
COc1ccc(S(=O)(=O)N(CCCN2CCCC2=O)Cc2cc3c(C)cc(C)cc3[nH]c2=O)cc1	–	–	–	–	–	–
CCCCc1nc(N2CCOCC2)c(C#N)c2c1COC(C)(C)C2	–	–	–	–	2.29	·
Cc1oc2nc(SCCCC(=O)NCCO)nc(N)c2c1C	–	–	–	–	–	–
Cc1cccc(NC(=O)Cn2c(=O)n(Cc3ccco3)c(=N)c3c4c(sc32)COC(C)(C)C4)c1	–	–	–	–	–	–
CCc1cc2c(N[C@@H](C)C(=O)O)ncnc2s1	–	–	–	–	–	–
Cc1ccsc1CN1CCN(c2ccccn2)CC1	–	–	45	–	–	–
SMILES	Spn PMK inh	NADH enzymes	Spn MK inh	Abs 340nm	Autofluor 339	DPM-DC inhibit
CCOC(=O)c1ccccc1NC1c2ccccc2C(=O)N1c1ccc(C)cn1 (stereo not given)	–	–	–	–	–	–
COCCNC(=O)c1cnn2c(C(F)(F)F)cc(-c3ccc4c(c3)OCO4)nc12	–	–	–	–	2.52	+
CCOc1c(C)cc(-c2ncccc2O)cc1C	–	–	–	–	3.8	–
CCOc1ccccc1OCC(=O)Nc1ccc(N2CCCCC2)cc1	–	–	–	–	–	+
Cc1nn2cc(-c3ccc(-c4ccccc4)cc3)nc2s1	–	–	–	–	2.24	–
N#Cc1cc2c(nc1SCC(=O)Nc1nccs1)CCCCC2	–	–	–	–	–	–
Cc1cc2n(n1)C(c1ccc3c(c1)OCO3)Nc1ccccc1-2 (stereo not given)	–	–	–	–	2.3	–
COc1cc(NC(=O)c2cc3c(=O)n(C)c4ccccc4c3n2C)cc(OC)c1OC	–	–	–	–	2	·
CC(C)C1N=C2c3ccccc3N=C(SCC(=O)NCCc3ccc(S(N)(=O)=O)cc3)N2C1=O (stereo not given)	–	–	–	–	2.4	–
O=C(NCc1ccccc1)N(Cc1cc2cc3c(cc2[nH]c1=O)OCO3)CC1CCCO1 (stereo not given)	–	–	–	–	3.7	·
CCOc1ccc2[nH]c(=O)c(CN(Cc3ccco3)Cc3nnnn3Cc3ccccc3)cc2c1	–	–	–	–	2	–
O=S(=O)(Nc1ccc(Cl)c(C(F)(F)F)c1)c1cnc[nH]1	–	–	–	–	–	–
COc1ccc(CCNc2oc(COc3ccccc3)nc2C#N)cc1	–	–	–	–	–	–
